# Data: PubChem BioAssay
# The source made the active and inactive calls.
# How the values were obtained:
# [1] = small molecules captured by biotinylated probe aFSTL3 – biochemical, small-molecule microarray, fluorescence 635/667, stem cell growth factor project, primary screen (AID 1064); details: higher = more signal;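 also: measures binding of the biotinylated anti-FSTL3 antibody to printed compounds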
# [2] = binders from COS7 lysate, DM2A8 probe, primary screen, torsin A project, cell lysate, small-molecule microarray, fluorescence 635/667 (AID 1065); details: higher = more signal, COS7 lysate expressing mutant human TOR1A
# [3] = small molecules captured by biotinylated probe aFGF2 – biochemical, small-molecule microarray, fluorescence 635/667, stem cell growth factor project, primary screen (AID 1067); details: higher = more signal;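 also: measures binding of biotinylated aFGF2 protein to printed compounds on slides; z-score merges feature fluorescence and signal-to-noise across triplicate slides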
# [4] = small molecules captured by biotinylated probe aFGF10 – biochemical, small-molecule microarray, fluorescence 635/667, stem cell growth factor project, primary screen (AID 1071); details: higher = more signal;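 also: score merges 667 nm spot intensity and signal to noise from triplicate slides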
# [5] = molecular target: Neurogenic locus notch homolog protein 2 (Homo sapiens) (UniProt Q04721); test: small molecules binding Notch2 protein – biochemical, small-molecule microarray, 635 nm fluorescence, stem cell growth factors, primary screen (AID 1073); details: higher = more signal
# Sequence of Neurogenic locus notch homolog protein 2 (Homo sapiens) (Q04721 whole entry, looked up, canonical isoform): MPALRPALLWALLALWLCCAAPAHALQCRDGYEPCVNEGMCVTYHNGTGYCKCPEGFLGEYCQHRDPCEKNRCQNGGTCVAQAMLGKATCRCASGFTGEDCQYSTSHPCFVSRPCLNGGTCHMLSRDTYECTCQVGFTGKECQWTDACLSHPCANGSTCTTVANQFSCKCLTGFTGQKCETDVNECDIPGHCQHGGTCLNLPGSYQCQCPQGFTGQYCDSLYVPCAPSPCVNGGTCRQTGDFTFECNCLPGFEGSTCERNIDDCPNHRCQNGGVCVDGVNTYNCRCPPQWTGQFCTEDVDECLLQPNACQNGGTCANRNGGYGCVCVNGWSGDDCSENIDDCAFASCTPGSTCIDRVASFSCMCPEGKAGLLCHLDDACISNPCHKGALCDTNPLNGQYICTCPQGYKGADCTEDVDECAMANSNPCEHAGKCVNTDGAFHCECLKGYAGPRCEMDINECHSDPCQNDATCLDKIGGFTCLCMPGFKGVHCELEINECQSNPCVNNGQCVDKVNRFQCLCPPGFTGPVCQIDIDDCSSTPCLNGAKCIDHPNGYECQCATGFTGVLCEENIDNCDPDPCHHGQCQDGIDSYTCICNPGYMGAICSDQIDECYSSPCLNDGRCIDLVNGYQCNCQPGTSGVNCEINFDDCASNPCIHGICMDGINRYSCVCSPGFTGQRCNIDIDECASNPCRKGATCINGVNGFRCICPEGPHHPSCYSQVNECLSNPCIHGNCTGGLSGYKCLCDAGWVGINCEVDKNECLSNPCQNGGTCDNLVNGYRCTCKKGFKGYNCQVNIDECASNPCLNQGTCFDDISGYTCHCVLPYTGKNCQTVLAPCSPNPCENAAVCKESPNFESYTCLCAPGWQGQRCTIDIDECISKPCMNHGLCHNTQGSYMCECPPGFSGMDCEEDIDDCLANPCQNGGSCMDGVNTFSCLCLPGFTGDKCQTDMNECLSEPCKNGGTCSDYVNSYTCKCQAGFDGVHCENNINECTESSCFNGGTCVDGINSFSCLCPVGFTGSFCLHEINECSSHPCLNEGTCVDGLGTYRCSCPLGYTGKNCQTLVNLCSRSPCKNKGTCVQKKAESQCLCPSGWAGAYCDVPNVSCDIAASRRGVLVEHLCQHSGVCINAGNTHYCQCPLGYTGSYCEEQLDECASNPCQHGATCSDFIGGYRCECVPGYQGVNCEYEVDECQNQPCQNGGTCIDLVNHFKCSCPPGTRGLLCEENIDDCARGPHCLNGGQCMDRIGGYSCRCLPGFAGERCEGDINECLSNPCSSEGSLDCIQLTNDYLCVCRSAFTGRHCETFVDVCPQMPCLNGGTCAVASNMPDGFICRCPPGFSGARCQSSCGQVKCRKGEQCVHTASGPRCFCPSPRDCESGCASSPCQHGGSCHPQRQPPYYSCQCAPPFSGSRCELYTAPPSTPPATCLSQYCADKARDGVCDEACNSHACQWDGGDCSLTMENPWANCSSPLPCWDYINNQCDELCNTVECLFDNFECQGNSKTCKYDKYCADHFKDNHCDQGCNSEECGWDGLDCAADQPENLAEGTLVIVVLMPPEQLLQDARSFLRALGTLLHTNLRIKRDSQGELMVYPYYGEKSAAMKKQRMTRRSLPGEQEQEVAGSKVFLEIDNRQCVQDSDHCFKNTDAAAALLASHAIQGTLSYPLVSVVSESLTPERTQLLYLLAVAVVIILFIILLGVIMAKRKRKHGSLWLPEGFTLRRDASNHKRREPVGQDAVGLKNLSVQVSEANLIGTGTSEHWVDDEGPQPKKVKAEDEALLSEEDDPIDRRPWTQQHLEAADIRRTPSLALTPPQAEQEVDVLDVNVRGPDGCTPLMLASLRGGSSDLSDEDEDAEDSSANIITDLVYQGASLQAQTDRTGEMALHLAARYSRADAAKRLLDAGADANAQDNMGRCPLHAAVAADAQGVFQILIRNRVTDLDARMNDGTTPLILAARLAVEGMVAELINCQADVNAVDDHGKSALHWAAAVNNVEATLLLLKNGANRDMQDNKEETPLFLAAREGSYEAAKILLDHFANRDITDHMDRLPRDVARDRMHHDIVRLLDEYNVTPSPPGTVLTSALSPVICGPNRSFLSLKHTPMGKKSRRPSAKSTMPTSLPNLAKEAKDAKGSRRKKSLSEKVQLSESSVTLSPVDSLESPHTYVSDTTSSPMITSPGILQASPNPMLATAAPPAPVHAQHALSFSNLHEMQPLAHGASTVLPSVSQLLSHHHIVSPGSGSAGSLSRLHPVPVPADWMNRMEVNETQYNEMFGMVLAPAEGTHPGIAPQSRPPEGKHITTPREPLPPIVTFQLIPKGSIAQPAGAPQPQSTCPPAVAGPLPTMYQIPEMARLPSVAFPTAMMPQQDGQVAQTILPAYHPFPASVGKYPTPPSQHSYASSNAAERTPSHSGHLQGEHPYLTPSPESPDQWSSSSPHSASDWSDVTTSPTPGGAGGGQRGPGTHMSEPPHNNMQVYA
# [6] = molecular target: Pro-neuregulin-1, membrane-bound isoform (Homo sapiens) (UniProt Q02297); test: small molecules binding neuregulin-1 protein – biochemical, small-molecule microarray, fluorescence 635/667, psychiatric disease protein project, primary screen (AID 1075); details: NRG1 binding, 635 nm fluorescence, higher = more signal;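 also: score combines 667 nm spot fluorescence with signal to noise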
# Sequence of Pro-neuregulin-1, membrane-bound isoform (Homo sapiens) (Q02297 whole entry, looked up, the tested form may be a part, canonical isoform): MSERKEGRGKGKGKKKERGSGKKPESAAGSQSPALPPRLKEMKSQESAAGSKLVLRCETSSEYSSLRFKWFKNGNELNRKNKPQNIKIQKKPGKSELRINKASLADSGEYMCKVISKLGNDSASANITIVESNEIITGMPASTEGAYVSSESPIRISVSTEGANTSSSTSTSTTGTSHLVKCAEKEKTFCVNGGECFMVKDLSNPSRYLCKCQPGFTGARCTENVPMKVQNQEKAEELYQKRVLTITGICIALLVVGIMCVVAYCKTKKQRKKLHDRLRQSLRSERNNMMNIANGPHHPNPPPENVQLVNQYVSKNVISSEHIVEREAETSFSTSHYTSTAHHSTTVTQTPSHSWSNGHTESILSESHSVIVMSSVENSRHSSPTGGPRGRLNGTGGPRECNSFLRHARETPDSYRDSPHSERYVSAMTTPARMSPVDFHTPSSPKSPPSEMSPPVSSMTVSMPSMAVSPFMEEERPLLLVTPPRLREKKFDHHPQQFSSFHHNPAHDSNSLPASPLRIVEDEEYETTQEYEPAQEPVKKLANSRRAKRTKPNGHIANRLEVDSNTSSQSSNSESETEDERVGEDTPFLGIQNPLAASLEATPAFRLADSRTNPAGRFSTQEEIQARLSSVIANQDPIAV
# [7] = test system: Neuregulin-1 EGF-like domain; test: small molecules binding NRG1 EGF domain – biochemical, small-molecule microarray, 635 nm fluorescence, primary screen (AID 1081); details: higher = more signal;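 also: binding of the protein to compounds printed on small-molecule microarray slides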
# [8] = FRG1 expression reporter modulators in myotubes – cell-based, C2C12 myotubes, firefly/Renilla luciferase, luminescence, FRG1 inhibition for FSHD, primary screen (AID 1084); details: FRG1 promoter luciferase, higher = more signal, called active from +8 up or from −8 down
# [9] = small molecules captured by biotinylated probe aFST – biochemical, small-molecule microarray, fluorescence 635/667, stem cell growth factor project, primary screen (AID 1086); details: higher = more signal;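 also: score merges 667 nm fluorescence with signal-to-noise of each printed compound spot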
# [10] = binders of probe aHhip on microarray, primary screen, stem cell growth factor project, biochemical, small-molecule microarray, fluorescence 635/667 (AID 1087); details: higher = more signal;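 also: score merges spot fluorescence at 667nm with spot signal to noise ratio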
SMILES,composite z-score [1],composite z-score [2],composite z-score [3],composite z-score [4],composite z-score [5],composite z-score [6],composite z-score [7],z-score [8],composite z-score [9],composite z-score [10]
OCCCC1=CC(c2ccc(CN3CCCC3)cc2)N(Cc2cc3c(cc2Br)OCO3)CC1 (stereo not given),0.492,0.52,-0.135,-0.373,-0.108,-0.384,0.748,-0.0594 (inactive),0.47,-0.0237
CN(C)C(=O)[C@]1(CCC(=O)OC(C)(C)C)N=C(c2ccc(OCCCO)cc2)O[C@@H]1c1ccccc1CN=[N+]=[N-],0.292,1.28,0.485,0.488,0.934,1.89,1.15,3.58 (inactive),1.34,-0.476
CO[C@H]1O[C@H](CO)[C@@H](OC(=O)Nc2ccc3c(c2)OCO3)[C@H](OC(=O)Nc2ccc3c(c2)OCO3)[C@@H]1OC(=O)Nc1ccc2c(c1)OCO2,-0.202,0.584,0.256,1.21,1.26,1.78,1.2,2.2 (inactive),0.338,0.0818
CCOC(=O)C[C@H]1[C@H](OC(=O)c2cc3ccccc3oc2=O)[C@@H](NC(=O)c2ccccc2)c2cc(OCCCO)ccc2N1C(=O)c1ccccc1,-0.319,0.524,-0.105,0.462,1.17,0.0287,0.819,1.57 (inactive),0.349,-0.199
CN1C2C=C(CCCO)C(C3C(=O)N(C(N)=O)C(=O)C32)C1C1CC1 (stereo not given),-0.263,0.416,-0.0959,-0.148,-0.536,0.0343,0.949,0.397 (inactive),-0.57,0.0274
NCCCCCCNC(=O)[C@@H]1C[C@@H]2C(=O)N[C@@H](CCCCN)C(=O)N2[C@@H]1c1ccc(O)cc1,0.208,0.301,-0.0313,0.469,0.147,2.01,1.25,0.598 (inactive),0.077,-0.149
COC(=O)C1=CC(CCCO)=CC(c2ccc(CN3CCCC3)cc2)N(Cc2cccc(OC(F)(F)F)c2)C=C1C(=O)OC (stereo not given),0.928,-0.185,-0.0361,0.419,1.44,1.79,1.11,-0.616 (inactive),0.857,-0.0994
COCCOC(=O)N1C(=O)[C@@]2(c3cc(C#CC4(O)CCCCCC4)ccc31)[C@H](C(=O)Nc1nc3ccccc3s1)[C@H]1C(=O)O[C@H](c3ccccc3)[C@H](c3ccccc3)N1[C@@H]2c1ccc(O)cc1,-0.304,0.442,-0.0202,0.539,1.24,1.46,1.2,0.21 (inactive),1.47,0.107
C=CCOC(=O)[C@@H]1[C@H]2C(=O)O[C@H](c3ccccc3)[C@H](c3ccccc3)N2[C@H](c2ccc(OCCOC(=O)[C@@H]3C[C@@H]4C(=O)N[C@@H](CCCC[N+](C)(C)C)C(=O)N4[C@@H]3c3ccc(O)cc3)cc2)[C@@]12C(=O)Nc1ccc(I)cc12,-0.106,0.956,-0.0005,0.884,0.617,1.2,1.38,3.51 (inactive),-0.0446,-0.16
C=CCN1C(=O)[C@]2(CCC(=O)OC(C)(C)C)N=C(c3ccc(OCCCO)cc3)O[C@@H]2c2ccccc21,0.369,0.401,-0.0791,-0.475,0.729,0.811,0.542,-2.29 (inactive),0.0909,-0.0994
COC(=O)[C@]1(CCS(=O)(=O)c2ccccc2)N=C(c2ccc(OCCCO)cc2)O[C@@H]1c1ccccc1N=[N+]=[N-],0.48,0.619,0.136,0.898,1.53,1.79,1.37,1.89 (inactive),1.15,0.0102
[N-]=[N+]=Nc1ccccc1C[C@]1(C(=O)O)COC(c2ccc(OCCCO)cc2)=N1,0.326,-1.1,-0.11,0.518,0.194,0.614,1.19,5.78 (inactive),0.205,0.419
CC(C)N1C(=O)C[C@@](C(=O)O)(c2ccc([N+](=O)[O-])cc2)[C@H]1c1ccc(CO)cc1,1,0.208,-0.031,0.117,-0.436,0.425,1.04,0.161 (inactive),-0.322,0.0373
C=CCNC(=O)[C@@H]1[C@H]2C(=O)O[C@H](c3ccccc3)[C@H](c3ccccc3)N2[C@H](c2ccc(O)cc2)[C@@]12C(=O)N(C(=O)OCCOC)c1ccc(C#CC3=CCCCC3)cc12,-0.254,0.467,-0.021,0.512,0.761,1,1.17,0.816 (inactive),0.668,0.951
COC(=O)[C@@]1(Cc2ccc(OC)cc2)[C@H]2c3cc(C(=O)N(C)C)n(Cc4ccc(OC(F)(F)F)cc4)c3C[C@H]2CN1C(=O)c1ccccc1,0.363,-0.468,-0.121,-0.0332,1.58,1.39,1.44,2.88 (inactive),0.575,0.276
COC(=O)[C@@]1(Cc2ccc(F)cc2)[C@H]2c3cc(C(=O)N4CCCC4)n(Cc4ccc(C)c(F)c4F)c3C[C@H]2CN1C(=O)c1ccccc1,0.573,-0.0621,-0.0887,-0.227,1.11,1.29,1.35,2.59 (inactive),0.409,-0.0618
[N-]=[N+]=Nc1ccccc1C[C@]1(C(=O)NCCN2CCOCC2)COC(c2ccc(OCCCO)cc2)=N1,0.295,1.26,-0.27,-0.0786,0.722,1.55,1.39,0.706 (inactive),0.143,-0.0994
C=CC[C@H](OC(=O)Nc1ccc(SC)cc1)c1ccc(O)c2ccccc12,0.0792,0.104,0.0536,0.254,1.3,1.75,1.33,7.23 (inactive),0.385,0.176
COC(=O)[C@@]1(Cc2ccc(OC)cc2)[C@H]2c3cc(C(=O)N4CCCC4)n(CCc4c[nH]c5ccc(O)cc45)c3C[C@H]2CN1C(=O)c1ccccc1,0.77,0.0885,0.155,0.897,1.7,1.44,1.37,0.829 (inactive),1.46,-0.374
COCCOC(=O)N1C(=O)[C@@]2(c3cc(C#CCCO)ccc31)[C@H](c1ccc(OCCO)cc1)N1[C@H](c3ccccc3)[C@H](c3ccccc3)OC(=O)[C@H]1[C@@H]2C(=O)Nc1nc2ccccc2s1,0.878,0.68,0.0943,0.575,0.586,0.222,1.1,2.92 (inactive),1.24,0.547
COC(=O)[C@@]1(Cc2ccc(OC)cc2)[C@H]2c3cc(C(=O)N(C)C)n(Cc4ccc(C)o4)c3C[C@H]2CN1C(=O)c1ccccc1,0.429,-0.342,0.0807,0.423,1.61,1.85,1.24,-0.472 (inactive),1.16,1.48
CCC#CCN(Cc1ccccc1Br)[C@H](/C=C/C1CC1)[C@@H](O)Cc1ccccc1,0.689,0.131,-0.17,-0.548,-1.46,-0.285,-0.33,-1.96 (inactive),-0.17,-0.169
CCCCCN1CC=CC23O[C@@H]4/C=C\CCC(C)OC(=O)C4[C@H]2C(=O)N(C(CO)C(C)C)[C@@H]3C1=O (stereo not given in full),-1.2,-0.456,-0.245,-0.246,-0.406,1.21,1.38,-0.23 (inactive),-0.592,-0.457
CCCCN1CC=CC23O[C@@H]4/C=C\CCC(C)OC(=O)C4[C@H]2C(=O)N(CCCO)[C@@H]3C1=O (stereo not given in full),0.35,-0.913,-0.195,-0.317,-0.962,1.93,1.1,-0.313 (inactive),-0.663,-0.306
CCCC[C@@H](O)C1=C(COc2ccccc2)C[C@H]2C(=O)N(Cc3ccccc3)C(=O)[C@H]2[C@H]1CO,-0.123,0.195,-0.147,0.479,0.339,1.01,0.426,-0.791 (inactive),-0.0226,-0.449
CC(=O)NCCCC[C@@H]1NC(=O)[C@@H]2C[C@H](C(=O)NCCCCCN)[C@H](c3ccc(O)cc3)N2C1=O,0.95,1.25,0.088,0.864,0.702,0.995,1.43,0.604 (inactive),0.491,-0.334
